HT1080NT lethal: kills 2HG-producing HT-1080-NT fibrosarcoma cells | HT-1080-NT fibrosarcoma viability, CellTiter-Glo ATP luminescence, 48 h | Potency, µM (top dose mostly 46.1 µM), usual class: cytotoxic | actives 1.6% (n = 360,000);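 also: NT is the 2HG producing partner of a matched IDH1 knockdown line; nearly all actives have a fitted effect of over 55% in size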
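HT-1080-NT; 750 cells/well; 5% FBS RPMI; 48 h compound, 37 degrees C; CellTiter-Glo luminescence; curve fitting and curve-class assignment.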
TDP1 cell noCPT: qHTS for Inhibitors of human tyrosyl-DNA phosphodiesterase 1 (TDP1): qHTS in cells in absence of CPT; actives 15% (n = 420,000); AID 686978, 2013; Potency, µM (highest dose often 46.2 µM), actives largely listed as inhibitors; DT40 Tdp1-/- hTDP1 cells, no CPT, ATP luminescence, 48 h; also: nearly all actives have a fitted effect of over 55% in size
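Growth of hTDP1-complemented DT40 Tdp1-knockout cells is measured by ATP luminescence after at least 48 hr compound exposure at 37 °C, with DMSO substituting for the 20 nM CPT used in the parallel screen.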
DT40 TDP1 CPT: growth inhibition of DT40 Tdp1-/-;hTDP1 cells with camptothecin (screen for TDP1 inhibitors) | chicken DT40 Tdp1-/-;hTDP1 cells + 20 nM CPT, ATP luminescence, 48 h | actives 12% (n = 420,000) | Potency, µM (titrated, usually from 46.2 µM), most hits filed as inhibitors; also: nearly all actives have a fitted effect of over 55% in size
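Chicken DT40 Tdp1-/- cells complemented with human TDP1, 400 cells/well, exposed to compounds plus 20 nM camptothecin for at least 48 h at 37 C; viability read as ATP content by CellTiter-Glo luminescence.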
HepG2 tox: kills HepG2 cells in TGF-b inhibitor counter-screen | HepG2 CAGA-GFP viability, ATP luminescence, 18 h | Potency, µM (series often up to 46.1 µM), usual class: cytotoxic | actives 0.76% (n = 410,000)
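HepG2 CAGA-GFP cells (1000/well, DMEM with 1% FBS) received compound, then TGF-beta at 500 pg/mL final, and were incubated 18 hours at 37 degrees C. Viability was read by CellTiter-Glo luminescence. Media-only wells were set as complete cell-killing and DMSO as no toxicity.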
TGFb SMAD3 inh: TGF-b pathway inhibition. AID 588855. HepG2 CAGA-GFP TGF-b/SMAD3 reporter, GFP fluorescence, 18 h; TGF-beta stimulated, 500 pg/mL final. actives 1.2% (n = 410,000). Potency, µM (doses to about 46.1 µM), actives largely listed as inhibitors; also: nearly all actives have a fitted effect of over 65% in size
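HEPG2 CAGA-GFP reporter cells (1000/well, DMEM with 1% FBS) received compounds, then recombinant TGF-beta at 500 pg/mL final for 18 hours at 37 degrees C. Per-cell GFP summed per well was normalised to unstimulated and stimulated DMSO controls before curve fitting.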
HT1080 IDH1KD tx: HT-1080 IDH1 knockdown cell toxicity (counter line) | HT-1080 IDH1 knockdown viability, ATP luminescence, 48 h | Potency, µM (doses to about 46.1 µM), hits mostly cytotoxic | actives 2% (n = 360,000) | AID 686971
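% activity derives from luminescence (CellTiter-Glo), normalised to DMSO and no-cell wells. HT-1080-IDH1KD cells, 750/well, had 48 h compound exposure at 37 °C.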
Numbers stand for hits; [ ] = remark or other dose. This is a sample that favours compounds with a hit; in the whole collection about 17% have one here. Calls follow the shape of the dose curve; as a rule, active = well fitted curve in the direction sought with a large enough effect; inconclusive = small, poorly fitted or top-dose-only effect, or another doubt; inactive = no such curve, though single readings can be large; an effect the other way counts as inactive or inconclusive.

`O=C(NCc1cccc(C(F)(F)F)c1)c1cccc(S(=O)(=O)NCc2ccccc2)c1` gave HT1080NT lethal inactive, TDP1 cell noCPT 23µM, DT40 TDP1 CPT inconclusive, HepG2 tox inactive, TGFb SMAD3 inh inconclusive and HT1080 IDH1KD tx inactive.
For COc1cccc(Cn2c(=O)c(-c3cccc(C#N)c3)nc3cnc(N4CCOCC4)nc32)c1 the results were TDP1 cell noCPT inactive and DT40 TDP1 CPT inactive.
Screening COc1ccc(NC(=O)C2Cc3c(-c4ccccc4Oc4ccccc4)ccnc3O2)cc1OC (stereo unspecified) returned HT1080NT lethal inconclusive, TDP1 cell noCPT 16µM, DT40 TDP1 CPT 9.2µM, HepG2 tox inactive, TGFb SMAD3 inh inconclusive and HT1080 IDH1KD tx inconclusive.
Screening O=C(c1cnn2c(C(F)(F)F)cc(-c3ccc(F)cc3)nc12)N1CCc2ccccc2C1 returned HT1080NT lethal inactive, TDP1 cell noCPT 21µM, DT40 TDP1 CPT inconclusive, HepG2 tox inactive, TGFb SMAD3 inh inconclusive and HT1080 IDH1KD tx inactive.
Screening CCCC(=O)N=c1sc2c(OC)ccc(OC)c2n1C returned HT1080NT lethal inactive, TDP1 cell noCPT inactive, DT40 TDP1 CPT inactive, HepG2 tox inactive, TGFb SMAD3 inh inactive and HT1080 IDH1KD tx inactive.
Screening Cc1cccc(C(=O)N2CC(=O)Nc3ccc(F)cc3C2c2ccc(F)cc2)c1 (stereo unspecified) returned HT1080NT lethal inactive, TDP1 cell noCPT inconclusive, DT40 TDP1 CPT inactive, HepG2 tox inactive, TGFb SMAD3 inh inactive and HT1080 IDH1KD tx inactive.
For COc1ccc(CNS(=O)(=O)c2c(C(=O)N3CCCCCC3)c(C)n(C)c2C)cc1 the results were HT1080NT lethal inactive, TDP1 cell noCPT inactive, DT40 TDP1 CPT inactive, HepG2 tox inactive, TGFb SMAD3 inh inactive and HT1080 IDH1KD tx inactive.
Screening COc1cccc(CNCc2ccco2)c1O returned HT1080NT lethal inactive, TDP1 cell noCPT inactive, DT40 TDP1 CPT inactive, HepG2 tox inactive, TGFb SMAD3 inh inactive and HT1080 IDH1KD tx inactive.
CCOc1ccc(OCC(=O)NCCS(=O)(=O)N2CCN(c3ccccc3)CC2)cc1 was read as HT1080NT lethal inactive, TDP1 cell noCPT inconclusive, DT40 TDP1 CPT inconclusive, HepG2 tox inactive, TGFb SMAD3 inh inactive and HT1080 IDH1KD tx inactive.
`Nc1ccc(CC(N)c2csc(Nc3cc(Oc4ccccc4)ncn3)n2)cc1` (stereo unspecified) gave HT1080NT lethal inconclusive, TDP1 cell noCPT 23µM, DT40 TDP1 CPT inconclusive, HepG2 tox inactive, TGFb SMAD3 inh inconclusive and HT1080 IDH1KD tx inconclusive.
For C[C@H]1CN=C(Nc2ccccc2)N1CCC1CCCCC1 the results were HT1080NT lethal inactive, TDP1 cell noCPT inconclusive, DT40 TDP1 CPT 18µM, HepG2 tox inactive, TGFb SMAD3 inh inactive and HT1080 IDH1KD tx inactive.
Screening Cc1ccc(S(=O)(=O)CCSc2nc(C)cc(C)c2C#N)cc1 returned HT1080NT lethal inconclusive, TDP1 cell noCPT inconclusive, DT40 TDP1 CPT inconclusive, HepG2 tox inactive, TGFb SMAD3 inh inactive and HT1080 IDH1KD tx inconclusive.
Screening CCN1CCN(C2=C(NS(=O)(=O)c3ccc(NC(C)=O)cc3)C(=O)c3ccccc3C2=O)CC1 returned HT1080NT lethal inactive, TDP1 cell noCPT 21µM, DT40 TDP1 CPT 16µM, HepG2 tox inactive, TGFb SMAD3 inh inconclusive and HT1080 IDH1KD tx inactive.
For O=C(OCc1ccccc1)N1CCC2CC1c1cc(NCCc3ccccc3)ccc12 (stereo unspecified) the results were HT1080NT lethal inactive, TDP1 cell noCPT inconclusive, DT40 TDP1 CPT inconclusive, HepG2 tox inactive, TGFb SMAD3 inh inactive and HT1080 IDH1KD tx inactive.
For CCCCn1c(NCc2cc(Br)ccc2O)nc2ccccc21 the results were TDP1 cell noCPT 14.6µM, DT40 TDP1 CPT 14.6µM, HepG2 tox inactive and TGFb SMAD3 inh inconclusive.
Screening OCC[N+]1(CCc2ccccc2)CCOCC1 returned TDP1 cell noCPT inactive, DT40 TDP1 CPT inactive, HepG2 tox inactive and TGFb SMAD3 inh inactive.
`CSc1nc(C2CC2)cc(-c2cccs2)c1C#N` gave HT1080NT lethal 31.6µM, TDP1 cell noCPT inactive, DT40 TDP1 CPT inactive, HepG2 tox inactive, TGFb SMAD3 inh 5.62µM and HT1080 IDH1KD tx inconclusive.
`CCN(CC)c1nc2c(c(=O)[nH]c(=O)n2C)n1CCCc1ccccc1` gave HT1080NT lethal inactive, TDP1 cell noCPT 10µM, DT40 TDP1 CPT inconclusive, HepG2 tox inactive, TGFb SMAD3 inh inactive and HT1080 IDH1KD tx inactive.
CC(NC(=O)C1CCN(C(=O)c2ccc(F)cc2)CC1)c1ccc(-n2ccnc2)cc1 (stereo unspecified) was read as HT1080NT lethal inactive, TDP1 cell noCPT inactive, DT40 TDP1 CPT inactive, HepG2 tox inactive, TGFb SMAD3 inh inactive and HT1080 IDH1KD tx inactive.
For Cc1cc(N(C)C)cc(C)c1C=O the results were TDP1 cell noCPT inactive, DT40 TDP1 CPT inactive, HepG2 tox inactive and TGFb SMAD3 inh inactive.
Screening O=c1c(N2CCc3ccccc3C2)csc2ccc(Br)cc12 returned TDP1 cell noCPT inconclusive, DT40 TDP1 CPT 23µM, HepG2 tox inactive and TGFb SMAD3 inh inactive.
NC1=CC(=O)C(=O)c2ccccc21 was read as HT1080NT lethal inactive, TDP1 cell noCPT 16µM, DT40 TDP1 CPT 23µM, HepG2 tox inactive, TGFb SMAD3 inh inconclusive and HT1080 IDH1KD tx inactive.
Screening COc1cc(/C=C2\SC(=S)N(CCC(=O)NC3CCCC3)C2=O)cc(OC)c1OC returned HT1080NT lethal inactive, TDP1 cell noCPT inconclusive, DT40 TDP1 CPT inconclusive, HepG2 tox inactive, TGFb SMAD3 inh inactive and HT1080 IDH1KD tx inactive.
`CCOC(=O)c1ccc(NC(=O)CN2CCN(C(=O)c3ccco3)CC2)cc1` gave HT1080NT lethal inactive, TDP1 cell noCPT inactive, DT40 TDP1 CPT inactive, HepG2 tox inactive, TGFb SMAD3 inh inactive and HT1080 IDH1KD tx inactive.
Screening CCCCSCCCNC(=O)C1CCN(Cc2nc(-c3cccc(Br)c3)oc2C)CC1 returned TDP1 cell noCPT inconclusive, DT40 TDP1 CPT inconclusive, HepG2 tox inactive and TGFb SMAD3 inh inactive.
For O=S(=O)(c1ccccc1F)N1CCN(CCc2ccccc2)CC1 the results were HT1080NT lethal inactive, TDP1 cell noCPT inconclusive, DT40 TDP1 CPT inactive, HepG2 tox inactive, TGFb SMAD3 inh inconclusive and HT1080 IDH1KD tx inactive.
Screening Cc1cc(NC(=O)COn2nnc3ccc(S(C)(=O)=O)cc32)ccc1Br returned HT1080NT lethal inactive, TDP1 cell noCPT 16µM, DT40 TDP1 CPT inconclusive, HepG2 tox inactive, TGFb SMAD3 inh inconclusive and HT1080 IDH1KD tx inactive.
`CSCCC(C(=O)NCc1ccccc1)n1c(-c2ccc3c(c2)CCO3)nc2ccccc21` (stereo unspecified) gave HT1080NT lethal inactive, TDP1 cell noCPT inconclusive, DT40 TDP1 CPT inconclusive and HT1080 IDH1KD tx inactive.

From PubChem
